The supplement of paper PMC12494721
Where a name gives a salt, the structure may show the parent alone.

How the values were obtained:
Settings in all cases: incubation time: 27 h, anaerobic, 37 °C;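 for the amine columns active = adjusted P below 0.05 in both replicates with a change the same way and a mean fold change under 0.8 or over 1.25; inactive = the rest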
[1] = test system: Clostridium sporogenes DSM 1664; test: growth (OD595) fold change vs plate DMSO controls (fold change (ratio)); higher = more growth
Summary of the method: (§1)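 After 27 h at 37 °C under anaerobic conditions, 96-well cultures in mGAM were shaken and read at 595 nm. The readings were blank-subtracted, corrected for compound background using 20 µM compound solutions in water, and converted to OD with a calibration factor of 5. Growth is defined as the fold change over the median of DMSO controls on each plate. Fold changes above 1.5 were set to NA, and each value is the mean of 2 biological replicates.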

Escherichia coli IAI1 [2] = test: as above
Summary of the method: as §1

[3] = test system: Klebsiella aerogenes DSM 30053; test: as above
Summary of the method: as §1

[4] = test system: Ruminococcus gnavus DSM 108212; test: as above
Summary of the method: as §1

[5] = test system: Klebsiella aerogenes DSM 30053; test: fold change of Histamine concentration vs plate DMSO controls (fold change (ratio)); higher = more amine produced, active = hit call of the paper (significant change in both replicates, either direction)
Summary of the method: (§2)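 Anaerobic mGAM cultures of four gut bacterial strains were grown at 37 °C for 27 h in 80 µL wells, starting at OD 0.1 before 1:1 dilution. Compounds were at 20 µM final (sweeteners 50 µM). Whole cultures were extracted with cold acetonitrile/methanol containing 0.1% formic acid and centrifuged. Amines were quantified by LC–triple-quadrupole MS (dynamic MRM) against external calibration curves and drift-corrected within batch. Each value is the fold change versus plate DMSO controls, averaged over 2 biological replicates.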

[6] = test system: Clostridium sporogenes DSM 1664; test: fold change of Tryptamine concentration vs plate DMSO controls (fold change (ratio)); higher = more amine produced, active = hit call of the paper (significant change in both replicates, either direction)
Summary of the method: as §2

[7] = test system: Ruminococcus gnavus DSM 108212; test: as above
Summary of the method: as §2

Escherichia coli IAI1 [8] = test: fold change of Putrescine concentration vs plate DMSO controls (fold change (ratio)); higher = more amine produced, active = hit call of the paper (significant change in both replicates, either direction)
Summary of the method: as §2

[9] = test system: Klebsiella aerogenes DSM 30053; test: as above
Summary of the method: as §2

Escherichia coli IAI1 [10] = test: fold change of Cadaverine concentration vs plate DMSO controls (fold change (ratio)); higher = more amine produced, active = hit call of the paper (significant change in both replicates, either direction)
Summary of the method: as §2

[11] = test system: Klebsiella aerogenes DSM 30053; test: as above
Summary of the method: as §2

[12] = test system: Ruminococcus gnavus DSM 108212; test: fold change of 2-Phenylethylamine concentration vs plate DMSO controls (fold change (ratio)); higher = more amine produced, active = hit call of the paper (significant change in both replicates, either direction)
Summary of the method: as §2

SMILES | growth [1] | growth (Escherichia coli IAI1 [2]) | growth [3] | growth [4] | fold change of Histamine concentration [5] | fold change of Tryptamine concentration [6] | fold change of Tryptamine concentration [7] | fold change of Putrescine concentration (Escherichia coli IAI1 [8]) | fold change of Putrescine concentration [9] | fold change of Cadaverine concentration (Escherichia coli IAI1 [10]) | fold change of Cadaverine concentration [11] | fold change of 2-Phenylethylamine concentration [12]
O=S(=O)(O)NC1CCCCC1 [Cyclamic acid] (50 µM) | 1.16 | 0.998 | 0.991 | 0.998 | 1.01 (inactive) | 1.03 (inactive) | 1.01 (inactive) | 1.03 (inactive) | 1.01 (inactive) | 0.989 (inactive) | 0.991 (inactive) | 1.02 (inactive)
CCOc1ccc(NC(=O)CC(C)O)cc1 (centres undefined) [Bucetin] (20 µM) | 0.973 | 0.985 | 0.995 | 1.07 | 0.984 (inactive) | 0.999 (inactive) | 0.95 (inactive) | 0.997 (inactive) | 1.01 (inactive) | 0.977 (inactive) | 0.993 (inactive) | 0.936 (inactive)
NC[C@H]1CC[C@H](C(=O)O)CC1 [Tranexamic acid] (20 µM) | 1.06 | 1.02 | 1 | 1.14 | 0.965 (inactive) | 1.03 (inactive) | 0.85 (inactive) | 0.977 (inactive) | 1.01 (inactive) | 1.01 (inactive) | 1.01 (inactive) | 0.849 (inactive)
CC1(C)S[C@@H]2[C@H](NC(=O)[C@H](N)c3ccccc3)C(=O)N2[C@H]1C(=O)OC1OC(=O)c2ccccc21 (some centres undefined) [Talampicillin hydrochloride] (20 µM) | 0 | 0.00609 | 0.378 | 0.146 | 0.797 (active) | 0.0102 (active) | 0.0823 (active) | 0.252 (active) | 0.971 (inactive) | 0.867 (inactive) | 1.13 (inactive) | 0.0586 (active)
Nc1nc(/C(=C/CC(=O)O)C(=O)N[C@@H]2C(=O)N3C(C(=O)O)=CCS[C@H]23)cs1 [Ceftibuten] (20 µM) | 0.5 | 1.06 | 1.14 | 1.27 | 0.885 (inactive) | 1.02 (inactive) | 1.04 (inactive) | 0.79 (inactive) | 1.04 (inactive) | 0.942 (inactive) | 1.07 (inactive) | 1.06 (inactive)
CCCNC(C)C(=O)Nc1c(C)csc1C(=O)OC (centres undefined) [Articaine hydrochloride] (20 µM) | 0.923 | 1.08 | 1.03 | 1.12 | 0.917 (inactive) | 1.06 (inactive) | 1.06 (inactive) | 0.985 (inactive) | 0.992 (inactive) | 0.966 (inactive) | 1.01 (inactive) | 1.09 (inactive)
Clc1ccc(CSC(Cn2ccnc2)c2ccc(Cl)cc2Cl)cc1 (centres undefined) [Sulconazole nitrate] (20 µM) | 0.862 | 1.05 | 0.995 | 0.423 | 0.872 (inactive) | 1 (inactive) | 0.434 (active) | 0.922 (inactive) | 0.96 (inactive) | 0.499 (inactive) | 1.01 (inactive) | 0.667 (active)
N[C@@H](Cc1cc(I)c(Oc2ccc(O)c(I)c2)c(I)c1)C(=O)O [Liothyronine] (20 µM) | 0.986 | 0.992 | 1.03 | 1.09 | 0.981 (inactive) | 0.991 (inactive) | 0.88 (inactive) | 0.906 (inactive) | 0.99 (inactive) | 1.02 (inactive) | 0.993 (inactive) | 0.88 (inactive)
CC(=O)NC[C@H]1CN(c2ccc(N3CCOCC3)c(F)c2)C(=O)O1 [Linezolid] (20 µM) | 0 | 0.788 | 0.985 | 0.196 | 0.819 (inactive) | 0.0335 (active) | 0.112 (active) | 0.59 (active) | 1 (inactive) | 0.777 (active) | 1 (inactive) | 0.119 (active)
CCC[C@@H]1C[C@@H](C(=O)N[C@@H]([C@H]2O[C@H](SC)[C@H](O)[C@@H](O)[C@H]2O)[C@H](C)Cl)N(C)C1 [Clindamycin hydrochloride] (20 µM) | 0.899 | 0.682 | 0.934 | 0.134 | 1.54 (inactive) | 0.0905 (active) | 0.136 (active) | 0.4 (inactive) | 0.537 (inactive) | 0.844 (inactive) | 0.932 (inactive) | 0.125 (active)
CC(NN)c1ccccc1 (centres undefined) [Mebanazine] (20 µM) | 1.11 | 1 | 0.988 | 0.887 | 1.04 (inactive) | 1.04 (inactive) | 0.985 (inactive) | 0.997 (inactive) | 1.03 (inactive) | 0.986 (inactive) | 0.998 (inactive) | 0.916 (inactive)
COc1ccc2[nH]c([S+]([O-])Cc3ncc(C)c(OC)c3C)nc2c1 (centres undefined) [Omeprazole] (20 µM) | 1.05 | 0.96 | 1.01 | 1.2 | 0.936 (inactive) | 1.02 (inactive) | 1.01 (inactive) | 0.97 (inactive) | 1.01 (inactive) | 1 (inactive) | 1 (inactive) | 1.02 (inactive)
O=C(CCCl)NCc1ccccc1 [Beclamide] (20 µM) | 1.18 | 1.02 | 1 | 1.07 | 1.03 (inactive) | 1.02 (inactive) | 1.02 (inactive) | 1.01 (inactive) | 1.01 (inactive) | 1.04 (inactive) | 0.996 (inactive) | 1.03 (inactive)
NS(=O)(=O)c1cc2c(cc1Cl)N=CNS2(=O)=O [Chlorothiazide] (20 µM) | 1.05 | 1.06 | 1.03 | 0.966 | 1.05 (inactive) | 0.97 (inactive) | 0.998 (inactive) | 1.05 (inactive) | 1.03 (inactive) | 0.97 (inactive) | 1.01 (inactive) | 1.01 (inactive)
C[C@@H]1[C@H](O)[C@@H](C)/C=C/C=C/C=C/C=C/C=C/C=C/C=C/[C@H](O[C@@H]2O[C@H](C)[C@@H](O)[C@H](N)[C@@H]2O)C[C@@H]2O[C@](O)(C[C@@H](O)C[C@@H](O)[C@H](O)CC[C@@H](O)C[C@@H](O)CC(=O)O[C@H]1C)C[C@H](O)[C@H]2C(=O)O [Amphotericin B] (20 µM) | 0.881 | 1.01 | 0.982 | 0.469 | 1.01 (inactive) | 0.985 (inactive) | 1.09 (inactive) | 1.23 (inactive) | 0.957 (inactive) | 1.09 (inactive) | 1.14 (inactive) | 1.25 (inactive)
CCN(CC)C(=O)c1ccc(O)c(OC)c1 [Ethamivan] (20 µM) | 1.12 | 1.02 | 1.05 | 0.873 | 0.973 (inactive) | 1.02 (inactive) | 1.04 (inactive) | 1.02 (inactive) | 1.02 (inactive) | 1.01 (inactive) | 1.01 (inactive) | 1.05 (inactive)
N=C(N)NCc1cccc(I)c1 [Iobenguane sulfate] (20 µM) | 0.944 | 0.983 | 0.971 | 0.721 | 0.89 (inactive) | 1 (inactive) | 1.08 (inactive) | 0.949 (inactive) | 0.914 (inactive) | 1.04 (inactive) | 1.1 (inactive) | 1.09 (inactive)
CCC[C@@H]1C[C@@H](C(=O)N[C@@H]([C@H]2O[C@H](SC)[C@H](O)[C@@H](O)[C@H]2O)[C@@H](C)O)N(C)C1 [Lincomycin hydrochloride] (20 µM) | 0.767 | 0.925 | 0.981 | 0.121 | 0.952 (inactive) | 0.761 (active) | 0.129 (active) | 0.531 (inactive) | 0.682 (active) | 0.967 (inactive) | 1.02 (inactive) | 0.117 (active)
CCCCCN(C)CCC(O)(P(=O)(O)O)P(=O)(O)O [Ibandronate sodium] (20 µM) | 1.07 | 0.989 | 0.973 | 0.926 | 1.04 (inactive) | 1.05 (inactive) | 0.934 (inactive) | 1 (inactive) | 1.01 (inactive) | 1.03 (inactive) | 0.994 (inactive) | 0.958 (inactive)
CCCCc1oc2ccccc2c1C(=O)c1cc(I)c(OCCN(CC)CC)c(I)c1 [Amiodarone hydrochloride] (20 µM) | 1.17 | 1.02 | 0.991 | 0.65 | 1.06 (inactive) | 1.1 (inactive) | 0.75 (active) | 0.96 (inactive) | 1.02 (inactive) | 1.04 (inactive) | 0.985 (inactive) | 0.89 (inactive)
O=C1O[C@H]([C@@H](O)CO)C(O)=C1O [Ascorbic acid] (20 µM) | 1.01 | 1.03 | 0.981 | 0.975 | 1.08 (inactive) | 1.05 (inactive) | 1.06 (inactive) | 1.01 (inactive) | 0.978 (inactive) | 1.03 (inactive) | 1.04 (inactive) | 1.03 (inactive)
COc1ccc2cc1Oc1ccc(cc1)C[C@H]1c3c(cc4c(c3Oc3cc5c(cc3OC)CCN(C)[C@@H]5C2)OCO4)CCN1C [Cepharanthine] (20 µM) | 0.965 | 0.982 | 1.02 | 0.925 | 1.04 (inactive) | 0.993 (inactive) | 0.945 (inactive) | 0.952 (inactive) | 1.01 (inactive) | 1.03 (inactive) | 1 (inactive) | 0.981 (inactive)
